The supplement of paper PMC7866885, “A novel bicyclic 2,4-diaminopyrimidine inhibitor of Streptococcus suis dihydrofolate reductase” (PeerJ, 2021)
± gives the standard deviation.

What follows are compounds tested on Streptococcus suis HE06 (assay: percent growth relative to DMSO control; higher = less growth inhibition). Conditions: 10 µM; incubation time 18 h.
Procedure: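 CLSI broth microdilution: 5x10^4 CFU of Streptococcus suis (strain P1/7 or HE06) incubated with 10 µM Pathogen Box compound in cation-adjusted Mueller Hinton broth, 37 °C, 5% CO2, 18 h. Growth read as OD600 and expressed as percent of the DMSO-treated control (100%); mean ± SD of three independent experiments.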

| Structure (SMILES) | percent growth |
| --- | --- |
| CC(=O)Nc1ccc(NC(=O)c2cc(-c3cc(Cl)ccc3O)[nH]n2)cc1 | 96.5 ± 11% |
| O=C(C1CCN(c2nnc(-n3cccc3)s2)CC1)N1CCC(Cc2ccccc2)CC1 | 120 ± 18% |
| CC1(COc2ccc(N3CCC(Oc4ccc(OC(F)(F)F)cc4)CC3)cc2)Cn2cc([N+](=O)[O-])nc2O1 (configuration not stated) | 91.7 ± 9.5% |
| COc1cccc(NC(=O)c2c(NC(=O)c3cccnc3)sc3c2CCC3)c1 | 98.2 ± 24% |
| CCN(CC)CCCCCCNc1cc(OC)cc2c(C)ccnc12 | 81.6 ± 14% |
| Cc1cc(C(=O)Nc2ccc(-c3ccccc3)cc2)no1 | 103 ± 36% |
| Cc1[nH]c2cc(F)cc(F)c2c(=O)c1-c1ccc(Oc2ccc(OC(F)(F)F)cc2)cc1 | 96.3 ± 3.2% |
| COc1ccc(-c2onc(C(F)(F)F)c2-c2ccc(Cl)cc2)c(O)c1 | 26.1 ± 45% |
| COc1ccc(C2CC(c3cccs3)=NN2C(=O)c2ccco2)cc1OC (configuration not stated) | 75.4 ± 3% |
| CN1CCC(NCc2cccc(-c3ccc(S(=O)(=O)NCc4ccccc4)cc3)c2)CC1 | 94.9 ± 28% |
| CC(=O)NC[C@H]1CN(c2ccc(N3CCSCC3)c(F)c2)C(=O)O1 | 3.44 ± 3.9% |
| Nc1ncnc2c1ncn2[C@@H]1O[C@H](COS(=O)(=O)NC(=O)c2ccccc2O)[C@@H](O)[C@H]1O | 97.4 ± 8.2% |
| CCN(CC)C(=O)N1CCN(C)CC1 | 92.6 ± 6.9% |
| CC1COC2(CCN(c3nc(=O)c4cc(C(F)(F)F)cc([N+](=O)[O-])c4s3)CC2)O1 (configuration not stated) | 80.1 ± 1.6% |
| CCCS(=O)(=O)N1CCC(CO)(Cc2ccccc2C(F)(F)F)CC1 | 99.2 ± 19% |
| Cc1nc2ccccn2c1C(=O)NCc1ccc(Cl)cc1 | 78.1 ± 14% |
| COc1cc(-c2cc(-c3ccc(S(C)(=O)=O)cc3)cnc2N)ccc1O | 106 ± 34% |
